# Laboratory results reported in PubChem BioAssay (NCATS).
# Records with an inconclusive call do not appear. A call without a number means that no potency is given here. Calls of active or inactive are those of the source. Calls come from the whole dose curve; as a rule, active = well fitted inhibition curve with a large enough effect; inconclusive = small, poorly fitted or top-dose-only effect; inactive = no such curve, though single readings can be large or run the other way.
# Test system: Zika virus NS2B-NS3 protease (unlinked complex)
# Assay: Primary screen GU Rhodamine qHTS for Zika virus inhibitors: Unlinked NS2B-NS3 protease assay (AID 1347159); note: nearly all actives have a fitted effect of over 60% in size; note: potency is the fitted concentration of half-maximal effect
# Settings: Recombinant ZIKV NS2B-NS3 protease, Rhodamine110 substrate fluorescence; series mostly up to 107 µM
# How it was run: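 A qHTS format was used, with compound concentrations ranging up to 114 microM. Each compound was preincubated with 25 nM NS2B-NS3 protease, and the substrate was then added at 1.5 microM. Curves were fitted with a 4-parameter Hill model.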
row,SMILES,Potency
1,CC(=O)O[C@@H]1[C@H](OC(C)=O)C[C@@]2(C)C(CC[C@@H](C)[C@]23Cc2c(O)cc4c(c2O3)CN([C@@H](CCC(=O)O)C(=O)O)C4=O)C1(C)C (some centres undefined),inactive
2,C/C=C(\C)C(=O)OCC1OC(OCC2OC(OC3(CO)OC(CO)C(O)C3O)C(O)C(O)C2O)C(O)C(O)C1O (centres undefined),inactive
3,c1cc(-c2cc(C3CCNCC3)[nH]n2)ccn1,inactive
4,CC1(C)CC[C@]2(C(=O)O[C@@H]3O[C@H](CO[C@@H]4O[C@H](CO)[C@@H](O)[C@H](O)[C@H]4O)[C@@H](O)[C@H](O[C@@H]4O[C@H](CO)[C@@H](O)[C@H](O)[C@H]4O)[C@H]3O)CC[C@]3(C)C(=CCC4[C@@]5(C)CC[C@H](O[C@@H]6OC[C@@H](O)[C@H](O)[C@H]6O)[C@@](C)(C(=O)O)C5CC[C@]43C)[C@@H]2C1 (some centres undefined),inactive
5,Cn1cc(Nc2cnccc2C(=O)O)c2cccnc21,inactive
6,CC(C)(Oc1ccc(-c2nc3cc(Cl)ccc3s2)cc1)C(=O)O,35.5 µM (active)

# Test system: Zika virus NS2B-NS3 protease (linked construct)
# Assay: Primary screen NINDS Rhodamine qHTS for Zika virus inhibitors (AID 1347160); note: nearly all actives have a fitted effect of over 55% in size
# Settings: purified NS2B-NS3 protease, Rhodamine110 substrate fluorescence; series mostly up to 33.1 µM
# How it was run: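 Kinetic fluorescence (Ex 480 nm, Em 540 nm) over 15 min with 1.5 microM Rhodamine110 peptide and 25 nM linked protease.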
row,SMILES,Potency
1,Cc1cccc(NC(=O)CN2CCC(c3ccccn3)CC2)c1,inactive
2,Fc1cccc(CN(C2=NCCN2)c2c(Cl)cccc2Cl)c1,inactive
3,CC(=O)c1ccc(O[C@@H]2O[C@H](CO[C@@H]3OC[C@@H](O)[C@H](O)[C@H]3O)[C@@H](O)[C@H](O)[C@H]2O)cc1,inactive
4,CC1(C)COC(=O)[C@@H]1O[C@@H]1O[C@H](CO)[C@@H](O)[C@H](O)[C@H]1O,inactive
5,CC(C)C1(O)C=C2C(=O)CC3C(C)(C(=O)O)CCCC3(C)C2CC1 (centres undefined),inactive
6,CC(C)C1NC(=O)C2CCCN2C1=O (centres undefined),inactive
7,CN(C)C(=O)C(O)C(Cc1ccccc1)NC(=O)c1cc2cc(Cl)ccc2[nH]1 (centres undefined),inactive
8,C[C@@H]1CCC2C(C)(C)[C@H](O)[C@H](O)C[C@]2(C)[C@@]12Cc1c(O)cc3c(c1O2)CN(CCCC(=O)O)C3=O (some centres undefined),inactive
9,COc1ccc(C2OCC3C(c4cc(OC)c5c(c4)OCO5)OCC23)cc1OC (centres undefined),inactive
10,CC(=O)O[C@@H]1[C@H](OC(C)=O)C[C@@]2(C)C(CC[C@@H](C)[C@]23Cc2c(O)cc4c(c2O3)CN([C@@H](CCC(=O)O)C(=O)O)C4=O)C1(C)C (some centres undefined),inactive
11,C/C=C(\C)C(=O)OCC1OC(OCC2OC(OC3(CO)OC(CO)C(O)C3O)C(O)C(O)C2O)C(O)C(O)C1O (centres undefined),inactive
12,CC1(C)CC[C@]2(C(=O)O[C@@H]3O[C@H](CO[C@@H]4O[C@H](CO)[C@@H](O)[C@H](O)[C@H]4O)[C@@H](O)[C@H](O[C@@H]4O[C@H](CO)[C@@H](O)[C@H](O)[C@H]4O)[C@H]3O)CC[C@]3(C)C(=CCC4[C@@]5(C)CC[C@H](O[C@@H]6OC[C@@H](O)[C@H](O)[C@H]6O)[C@@](C)(C(=O)O)C5CC[C@]43C)[C@@H]2C1 (some centres undefined),inactive
13,Cn1cc(Nc2cnccc2C(=O)O)c2cccnc21,inactive
